One experiment has as its target Albumin (Bos taurus) (UniProt P02769). Description: bovine serum albumin binders on microarray, profiling panel, artefact control for SMM control protein annotation, biochemical, small-molecule microarray, Alexa647 label, 635/667 nm fluorescence (AID 1118).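 Note: score merges 667 nm emission intensity and signal-to-noise per printed compound spot.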 The note with it: BSA-A647 binding, fluorescence 635 nm, higher = more signal.
Experiment [1] is described as follows: small-molecule microarray binders of probe aXIP, primary screen, biochemical, NeuroSMM set, 635/667 nm fluorescence (AID 1119).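 Note: probe is the protein aXip251-270 applied at 1 µg/mL to compound-printed slides; binding of probe to printed compounds measured as 667 nm fluorescence plus signal to noise.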 The note with it: higher = more signal, called active from +8 up or from −8 down.
A short description of experiment [2]: small-molecule binders of probe aNOTCH3, primary screen, biochemical, small-molecule microarray, 635/667 nm fluorescence (AID 1120).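 Note: probe is a biotin-tagged antibody raised against NOTCH3 rather than NOTCH3 protein; score merges spot fluorescence near 667 nm with spot signal to noise.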 The settings on record: higher = more signal.
Experiment [3] in a line: small-molecule binders of probe aNOTCH2, primary screen, biochemical, small-molecule microarray, 635/667 nm fluorescence (AID 1121).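 Note: score merges feature fluorescence read at 667 nm with its signal to noise.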 The note with it: higher = more signal.
Experiment [4] deals with Carbonic anhydrase 2 (Homo sapiens) (UniProt P00918). Description: CAII small-molecule binders, profiling panel, biochemical, small-molecule microarray, Alexa647-labelled CAII (AID 1122). The note with it: CAII-A647 binding fluorescence, higher = more signal.
A short description of experiment [5]: COS7 lysate on small-molecule microarray, probe aHis, 635 nm (AID 1123).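 Note: z-score combines 667nm fluorescence intensity with signal-to-noise per printed compound spot.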 The settings on record: COS7 cell lysate, fluorescence, higher = more signal.
Experiment [6] in a line: compound binding in COS7 lysate, probe aLAP1, primary screen, cell lysate, small-molecule microarray (AID 1124).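 Note: lysate comes from COS7 cells expressing LAP1 and is applied at 0.3 µg/mL; score merges spot fluorescence near 667 nm with signal-to-noise over triplicate slides.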 The note with it: probe aLAP1, fluorescence, higher = more signal.
Another experiment has as its system Sam68 (KHDRBS1). Description: Sam68 small-molecule binders, primary screen, biochemical, small-molecule microarray, 635 nm fluorescence (AID 1125).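 Note: score merges 667 nm channel intensity with signal to noise over triplicate slides.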 The settings on record: small-molecule microarray binding, higher = more signal.
Experiment [7] relates to Chordin-like protein 2 (CHRDL2). Description: CHRDL2 small-molecule binders, primary screen, biochemical, small-molecule microarray, 635 nm fluorescence (AID 1126).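 Note: printed compound slides probed with Chrdl2 protein at 4 µg/mL for 1 h at 4 C; score merges 667 nm emission intensity with signal to noise over three replicate slides.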 The settings on record: small-molecule microarray binding, fluorescence 635 nm; higher = more signal.
Experiment [8] concerns the target Concanavalin-A (Canavalia ensiformis) (UniProt P02866). Description: ConA small-molecule binders, primary screen, artefact control for SMM control protein annotation, biochemical, small-molecule microarray, Alexa647 label, 635 nm (AID 1127).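 Note: z combines 667 nm emission intensity with signal-to-noise across three replicate slides.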 The note with it: ConA-A647 binding fluorescence, higher = more signal.
The nature of experiment [9]: anti-His antibody binders, primary screen, artefact control for SMM control protein annotation, biochemical, small-molecule microarray, 635 nm fluorescence (AID 1128).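 Note: score merges feature fluorescence with signal-to-noise for each printed compound spot.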 The note with it: anti-His Alexa647 antibody binding, higher = more signal.
Experiment [10] concerns Human papillomavirus type 1a E7 protein (residues 1-88). As to the kind of experiment: HPV1a E7 small-molecule binders, primary screen, biochemical, small-molecule microarray, residues 1-88, 635 nm (AID 1129). The settings on record: small-molecule microarray binding, fluorescence 635 nm; higher = more signal.
The target of experiment [11] is Focal adhesion kinase 1 (Homo sapiens) (UniProt Q05397). Description: small-molecule microarray binders of FAK, primary screen, biochemical, 635/667 nm fluorescence, BSA, DTT (AID 1130).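 Note: composite of spot emission at 667 nm and signal to noise over triplicate slides.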 The note with it: PTK2 binding, 635 nm fluorescence, higher = more signal.
Sequence of Focal adhesion kinase 1 (Homo sapiens) (Q05397 whole entry, looked up): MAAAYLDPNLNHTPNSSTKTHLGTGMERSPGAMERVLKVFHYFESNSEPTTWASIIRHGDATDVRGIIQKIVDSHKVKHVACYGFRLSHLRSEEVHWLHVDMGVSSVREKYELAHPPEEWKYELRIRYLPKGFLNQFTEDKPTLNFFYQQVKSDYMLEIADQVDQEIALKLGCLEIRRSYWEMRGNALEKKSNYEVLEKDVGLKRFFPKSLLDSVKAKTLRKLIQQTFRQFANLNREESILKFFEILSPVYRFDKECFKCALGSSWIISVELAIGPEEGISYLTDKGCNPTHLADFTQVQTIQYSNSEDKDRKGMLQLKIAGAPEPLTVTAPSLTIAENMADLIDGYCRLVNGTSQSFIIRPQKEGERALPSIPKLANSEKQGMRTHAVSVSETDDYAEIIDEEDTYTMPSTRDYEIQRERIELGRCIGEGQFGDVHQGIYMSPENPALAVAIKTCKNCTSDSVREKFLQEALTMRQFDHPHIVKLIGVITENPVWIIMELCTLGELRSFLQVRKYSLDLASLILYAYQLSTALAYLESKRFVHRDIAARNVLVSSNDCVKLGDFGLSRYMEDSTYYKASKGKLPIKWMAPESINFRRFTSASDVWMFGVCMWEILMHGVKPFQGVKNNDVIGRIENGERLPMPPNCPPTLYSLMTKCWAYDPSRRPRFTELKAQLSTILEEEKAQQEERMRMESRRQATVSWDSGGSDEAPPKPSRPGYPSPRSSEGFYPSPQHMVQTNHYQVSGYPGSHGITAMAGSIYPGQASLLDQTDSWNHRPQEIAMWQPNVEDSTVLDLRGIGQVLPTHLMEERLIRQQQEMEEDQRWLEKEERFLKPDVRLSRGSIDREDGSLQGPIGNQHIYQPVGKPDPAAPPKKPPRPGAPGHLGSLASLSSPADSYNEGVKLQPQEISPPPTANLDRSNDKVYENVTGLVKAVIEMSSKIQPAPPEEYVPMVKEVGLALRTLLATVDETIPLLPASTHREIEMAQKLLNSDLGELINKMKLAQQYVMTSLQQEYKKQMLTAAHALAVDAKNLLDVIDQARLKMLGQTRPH
The subject of experiment [12] is Fibrinogen (Alexa647-labelled). As to the kind of experiment: fibrinogen binders on compound microarrays, profiling panel, artefact control for SMM control-protein annotation, biochemical, small-molecule microarray, 635/667 nm fluorescence (AID 1131).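 Note: z-score merges 667 nm fluorescence with per-spot signal-to-noise over triplicate slides.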 The settings on record: fibrinogen-A647 binding fluorescence, higher = more signal.
Experiment [13] addresses Follistatin (Homo sapiens) (UniProt P19883). Description: follistatin binders on small-molecule microarrays, primary screen, biochemical, small-molecule microarray, 635/667 nm fluorescence (AID 1132). The settings on record: FST binding, 635 nm fluorescence, higher = more signal.
For experiment [14], the target named is Fibroblast growth factor 2 (Homo sapiens) (UniProt P09038). Description: FGF2 binders on small-molecule microarrays, primary screen, biochemical, small-molecule microarray, 635/667 nm fluorescence (AID 1133). The settings on record: small-molecule microarray binding, FGF2, fluorescence 635/667; higher = more signal.
Sequence of Fibroblast growth factor 2 (Homo sapiens) (P09038 whole entry, looked up): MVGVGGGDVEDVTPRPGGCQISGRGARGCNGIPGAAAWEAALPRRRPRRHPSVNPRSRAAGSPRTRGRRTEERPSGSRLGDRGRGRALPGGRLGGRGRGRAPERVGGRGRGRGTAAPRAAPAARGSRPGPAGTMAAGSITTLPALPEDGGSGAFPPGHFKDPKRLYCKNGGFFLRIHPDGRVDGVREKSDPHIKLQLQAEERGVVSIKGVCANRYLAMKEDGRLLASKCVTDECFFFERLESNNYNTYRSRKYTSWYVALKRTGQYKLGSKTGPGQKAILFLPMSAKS
The nature of experiment [15]: mitochondrial membrane potential change in A549 cells, profiling panel, cell-based, JC-1 fluorescence, basal, 24 h, 100 nL (AID 1138).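 Note: A549 lung adenocarcinoma cells under basal conditions with no added stimulus; test concentration not given here.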 The settings on record: higher = more signal.
The next experiment relates to Lefty1. Description: Lefty1 binders on small-molecule microarrays, primary screen, biochemical, small-molecule microarray, 635/667 nm fluorescence (AID 1139). The settings on record: small-molecule microarray binding, fluorescence 635/667; higher = more signal.
In experiment [16] the test system is wheat germ agglutinin (Triticum aestivum), Alexa647-labelled. As to the kind of experiment: wheat germ agglutinin binders on compound microarrays, profiling panel, artefact control for SMM control-protein annotation, biochemical, small-molecule microarray, 635/667 nm fluorescence (AID 1140).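 Note: score merges 667 nm feature emission with signal to noise over triplicate slides.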 The settings on record: WGA-A647 binding, 635 nm fluorescence, higher = more signal.

The target of experiment [17] is Luciferin 4-monooxygenase (Photinus pyralis) (UniProt P08659). Description: firefly luciferase enzyme inhibitors, primary screen, biochemical, luminescence, purified enzyme, 2006 set (AID 1141).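 Note: cell-free assay with purified firefly luciferase at 100 ng per well in PBS; test concentration not given here.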 The settings on record: SteadyGlo luminescence, 30 min, higher = more signal, called active from +8 up or from −8 down.
Sequence of Luciferin 4-monooxygenase (Photinus pyralis) (P08659 whole entry, looked up): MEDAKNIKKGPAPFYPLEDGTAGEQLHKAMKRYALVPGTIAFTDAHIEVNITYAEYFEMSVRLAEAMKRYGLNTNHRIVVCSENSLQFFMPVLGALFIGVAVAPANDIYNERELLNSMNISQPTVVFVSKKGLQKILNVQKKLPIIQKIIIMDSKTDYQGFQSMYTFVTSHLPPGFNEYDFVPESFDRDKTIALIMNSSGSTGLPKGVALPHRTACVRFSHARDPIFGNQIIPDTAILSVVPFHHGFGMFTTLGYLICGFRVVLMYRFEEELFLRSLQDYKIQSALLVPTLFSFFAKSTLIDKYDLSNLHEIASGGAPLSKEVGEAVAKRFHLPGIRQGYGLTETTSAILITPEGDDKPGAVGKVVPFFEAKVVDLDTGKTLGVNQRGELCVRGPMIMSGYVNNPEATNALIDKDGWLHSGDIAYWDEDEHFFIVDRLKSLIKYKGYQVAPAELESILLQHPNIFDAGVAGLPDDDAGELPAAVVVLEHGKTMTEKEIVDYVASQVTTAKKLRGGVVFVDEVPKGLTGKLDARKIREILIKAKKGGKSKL

This note sets out measurements from PubChem BioAssay.

Structures are written as SMILES. Calls of active or inactive are those of the source.

Sequence of Follistatin (Homo sapiens) (P19883 whole entry, looked up): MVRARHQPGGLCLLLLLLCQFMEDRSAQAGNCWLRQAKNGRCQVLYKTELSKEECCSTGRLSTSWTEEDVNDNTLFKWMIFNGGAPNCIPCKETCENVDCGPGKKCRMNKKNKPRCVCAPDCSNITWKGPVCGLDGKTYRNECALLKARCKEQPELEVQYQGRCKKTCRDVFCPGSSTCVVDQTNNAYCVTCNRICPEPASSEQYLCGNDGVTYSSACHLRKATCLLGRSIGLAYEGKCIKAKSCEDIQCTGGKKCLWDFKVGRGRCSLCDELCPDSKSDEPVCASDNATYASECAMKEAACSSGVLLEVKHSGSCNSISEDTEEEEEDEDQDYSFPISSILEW
Sequence of Albumin (Bos taurus) (P02769 whole entry, looked up): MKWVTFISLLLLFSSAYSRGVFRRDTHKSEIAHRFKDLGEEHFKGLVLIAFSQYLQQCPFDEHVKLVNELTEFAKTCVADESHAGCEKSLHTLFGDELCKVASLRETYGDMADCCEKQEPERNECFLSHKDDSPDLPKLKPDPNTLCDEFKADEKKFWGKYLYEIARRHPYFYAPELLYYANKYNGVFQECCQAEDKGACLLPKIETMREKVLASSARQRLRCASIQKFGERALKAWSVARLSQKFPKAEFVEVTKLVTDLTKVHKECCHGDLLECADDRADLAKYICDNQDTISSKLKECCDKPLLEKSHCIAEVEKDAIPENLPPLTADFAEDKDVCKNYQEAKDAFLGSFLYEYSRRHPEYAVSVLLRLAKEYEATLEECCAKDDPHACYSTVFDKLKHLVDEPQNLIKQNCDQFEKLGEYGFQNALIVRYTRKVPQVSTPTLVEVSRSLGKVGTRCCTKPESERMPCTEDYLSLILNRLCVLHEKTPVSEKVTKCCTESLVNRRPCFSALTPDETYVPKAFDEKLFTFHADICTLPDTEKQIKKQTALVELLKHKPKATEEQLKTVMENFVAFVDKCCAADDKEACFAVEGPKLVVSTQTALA
Sequence of Concanavalin-A (Canavalia ensiformis) (P02866 whole entry, looked up): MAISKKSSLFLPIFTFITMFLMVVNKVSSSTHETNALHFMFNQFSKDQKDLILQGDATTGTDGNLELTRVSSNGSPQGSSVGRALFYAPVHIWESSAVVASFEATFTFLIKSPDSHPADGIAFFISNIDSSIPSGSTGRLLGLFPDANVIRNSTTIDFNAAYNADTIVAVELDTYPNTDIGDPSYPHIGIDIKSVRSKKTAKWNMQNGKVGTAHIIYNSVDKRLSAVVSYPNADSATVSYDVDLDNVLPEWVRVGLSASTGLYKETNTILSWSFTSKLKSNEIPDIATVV

Take `CCCCC=C[C@@H](NC(=O)OCc1ccccc1Cl)c1ccccc1`: the composite z-score in the experiment with Albumin (Bos taurus) came to 0.997; in experiment [2] it was 1.74; in [3], 0.825; in experiment [4] it was 0.526; in experiment [5] it was 2.65; in experiment [6], 0.0357. Also, the composite z-score is 1.3 in the experiment on Sam68 (KHDRBS1); -0.747 in [7]; 1.13 in experiment [8]; 0.361 in experiment [9]; 1.25 in experiment [10]; 0.128 in experiment [11]. The composite z-score is 0.979 in [12]; 1.19 in experiment [13]; -0.172 in experiment [14]; 0.868 in the experiment with Lefty1; 0.385 in [16]. For the same compound, the composite Z-score in [1] is -0.418 (inactive). Moreover, the z-score in [15] was -1.55; in experiment [17] it was 0.488 (inactive).

Take `CCOC(=O)C1=C[C@@H](C(C)(C)C)N(S(=O)(=O)c2ccc(C)cc2)[C@H]1c1cccc2ccccc12`: the composite z-score was 0.261 with Albumin (Bos taurus); 0.0327 in [2]; -0.101 in experiment [3]; 0.312 in experiment [4]; 1.76 in experiment [5]; 0.0493 in experiment [6]. The composite z-score with Sam68 (KHDRBS1) is 1.05; in [7], -0.516; in [8] it was 1.05; in experiment [9] it was 1.15; in experiment [10], 0.716; in experiment [11] it was 0.191. Further, the composite z-score was 0.896 in experiment [12]; 0.466 in experiment [13]; -0.195 in experiment [14]; 0.139 in the experiment on Lefty1; 0.437 in [16]. Further, in [1], the composite Z-score was 0.592 (inactive). The z-score in [15] was 2.89; in experiment [17], 0.908 (inactive).

Consider `C=CCC(OC(C)=O)[C@@H]1[C@@H](N(Cc2ccc(-c3cccc(C(F)(F)F)c3)o2)C(=O)c2ccc(-c3ccccc3)cc2)c2cc(OCCCO)ccc2N1C(=O)Cc1ccc2ccccc2c1` (stereo not given in full), for which the composite z-score with Albumin (Bos taurus) is -0.124; in experiment [2], -0.149; in experiment [3], -0.11; in experiment [4], -0.177; in [5] it was 0.453; in experiment [6], -0.039. For the same compound, the composite z-score was -0.421 in the experiment on Sam68 (KHDRBS1); -0.353 in [7]; -0.0333 in experiment [8]; -0.0298 in experiment [9]; -0.504 in experiment [10]; 0.0827 in experiment [11]. Moreover, the composite z-score in experiment [12] was 0.229; in experiment [13], 0.438; in experiment [14] it was -0.482; in the experiment on Lefty1, -0.175; in experiment [16], -0.0916. Moreover, the composite Z-score in experiment [1] is -0.274 (inactive). Besides, the z-score in experiment [15] was 0.0819; in experiment [17], 0.429 (inactive).

`CN1C(=O)C2C=CC(C(O)c3cccn3C)N(Nc3ccc([N+](=O)[O-])cc3[N+](=O)[O-])C2C1=O` (stereo not given): the composite z-score turned out to be 0.38 in the experiment with Albumin (Bos taurus); 0.0681 in experiment [2]; 0.476 in experiment [3]; 0.848 in experiment [4]; 0.856 in [5]; 0.376 in experiment [6]. Moreover, the composite z-score with Sam68 (KHDRBS1) was -0.0879; in experiment [7], -0.248; in experiment [8] it was -0.0516; in experiment [9], 0.421; in experiment [10], 0.414; in experiment [11], 0.0533. The composite z-score is -0.232 in [12]; -0.201 in experiment [13]; 0.275 in experiment [14]; -0.583 in the experiment on Lefty1; 0.408 in [16]. Also, the composite Z-score in [1] is -0.398 (inactive). Besides, the z-score in experiment [15] was 0.0408; in [17] it was 0.679 (inactive).

For `C#CCN(Cc1ccccc1Br)[C@H](/C=C/c1ccccc1)[C@@H](O)Cc1ccccc1`, the composite z-score with Albumin (Bos taurus) is -0.33; in [2], -0.226; in experiment [3], -0.167; in [4], -0.128; in experiment [5], 0.222; in [6], 0.163. Also, the composite z-score in the experiment with Sam68 (KHDRBS1) was 0.446; in experiment [7], 0.129; in experiment [8], -1.01; in experiment [9], 0.244; in experiment [10], -0.548; in [11], -0.082. The composite z-score in experiment [12] was -1.24; in [13] it was -1.25; in experiment [14], -1.23; in the experiment with Lefty1 it was -0.62; in [16] it was -0.351. Moreover, in experiment [1], the composite Z-score is 0.258 (inactive). In addition, the z-score in [15] is 0.921; in [17] it was -0.629 (inactive).

On to `CCCN1C(=O)[C@]2(Cc3ccccc31)N=C(c1ccc(OCCCO)cc1)O[C@@H]2c1ccccc1`, for which the composite z-score with Albumin (Bos taurus) is -0.0671; in experiment [2], 0.247; in experiment [3], -0.125; in experiment [4], 0.625; in experiment [5], 2.19; in experiment [6] it was 0.402. Also, the composite z-score is 1.24 in the experiment on Sam68 (KHDRBS1); -0.184 in experiment [7]; 0.884 in experiment [8]; 1.18 in experiment [9]; 1.22 in experiment [10]; 0.867 in [11]. The composite z-score in experiment [12] came to 0.971; in experiment [13], 1.3; in experiment [14] it was 0.716; in the experiment with Lefty1 it was 0.56; in experiment [16] it was 1.11. Also, the composite Z-score in experiment [1] is 0.0068 (inactive). The z-score in experiment [15] is -0.23; in experiment [17], -0.133 (inactive).

Regarding `COc1cc(NN2C(C(O)c3ccco3)C=CC3C(=O)N(C)C(=O)C32)cc(OC)c1OC` (stereo not given), the composite z-score was 0.593 with Albumin (Bos taurus); 0.313 in experiment [2]; 0.267 in experiment [3]; 0.738 in [4]; 0.815 in experiment [5]; -0.0901 in experiment [6]. Besides, the composite z-score is 0.633 with Sam68 (KHDRBS1); 0.861 in experiment [7]; 0.215 in experiment [8]; 1.04 in [9]; 0.388 in experiment [10]; -0.422 in [11]. The composite z-score in experiment [12] was 0.127; in experiment [13] it was -0.0496; in [14], 0.127; in the experiment with Lefty1, 0.0051; in experiment [16] it was 0.793. Further, the composite Z-score in experiment [1] is 0.319 (inactive). The z-score is 0.629 in [15] and -0.249 (inactive) in [17].

Consider `CC1CC/C=C\[C@H]2OC34C=CCN(C(C)(C)C)C(=O)[C@H]3N(CCCCCO)C(=O)[C@@H]4C2C(=O)O1` (stereo not given in full), for which the composite z-score in the experiment with Albumin (Bos taurus) was -0.0891; in experiment [2], -0.219; in experiment [3], -0.153; in [4], 0.887; in [5], -0.658; in experiment [6] it was -0.55. The composite z-score is -0.883 in the experiment with Sam68 (KHDRBS1); -1.34 in experiment [7]; -2.1 in experiment [8]; -1.24 in [9]; -1.07 in experiment [10]; -0.83 in [11]. Besides, the composite z-score in experiment [12] was -1.65; in [13] it was -0.898; in experiment [14], -0.447; in the experiment with Lefty1, -0.113; in experiment [16] it was -0.51. Further, in experiment [1], the composite Z-score was -0.838 (inactive). Moreover, the values for the z-score in [15] and in [17] were -0.227 and 0.152 (inactive), respectively.
